± gives the uncertainty stated by the source. In all, about 9,900 compounds were measured (“viability index relative to DMSO control”: median about 1, lowest 2% from about 0.85 on). The sample as a whole holds a higher share of the lowest values than the screen did.
Test system: Plasmodium falciparum NF54 stage V gametocytes
Test: viability index relative to DMSO control (fraction); higher = less gametocyte killing
Settings: 2.5 µM, incubation time: 72 h
Outline: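 In 1,536-well plates, 10 µl of serum-free medium holding P. falciparum NF54 stage V gametocytes (0.75% gametocytemia, 1.25% hematocrit) received compound at 2.5 µM for 72 hr at 37°C in low oxygen. After one to two hours with 3 µl of 2.5 µM MitoTracker Red CMXRos containing 0.13% saponin, red particles of 20–70 µm2 were counted in a single field per well. Viability index is reported as the particle count over the plate mean of wells treated with solvent only.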

[1] = library set: Broad Institute DOS
[2] = library set: Broad Institute Blood Stage

SMILES | viability index [1] | viability index [2]
COc1ccccc1-c1ccc2c(c1)[C@H]1[C@H](CCN1C(=O)C1CCC1)[C@@H](CO)N2 | 0.865 ± 0.097 | 
Cc1cccc(-c2ccc([C@H]3[C@@H]4CN(Cc5cccc(F)c5)C[C@H]3N4)cc2)c1 | 1.053 ± 0.0043 | 
CCc1csc(N2[C@H](CO)[C@H](c3ccccc3)[C@@H]2CN(C)C(=O)C2CCC2)n1 | 1.03 ± 0.059 | 
CC(C)NC(=O)Nc1cccc2c1O[C@@H](CN(C)C(=O)Nc1ccccc1)[C@@H](C)CN([C@H](C)CO)C2=O | 1.1 ± 0.11 | 
COc1ccc(S(=O)(=O)Nc2ccc3c(c2)C(=O)N([C@@H](C)CO)C[C@@H](C)[C@@H](CN(C)Cc2ccc(C(F)(F)F)cc2)OCCCC[C@H](C)O3)cc1 | 0.994 ± 0.023 | 
O=C(Cc1ccncc1)N1CC[C@@H]2[C@H](CO)Nc3ccc(Br)cc3[C@@H]21 | 1.077 ± 0.0015 | 
COCc1cn(CC[C@H]2CC[C@@H](NC(=O)Nc3c(C)noc3C)[C@H](CO)O2)nn1 | 1.03 ± 0.051 | 
COc1ccc(S(=O)(=O)Nc2ccc3c(c2)CC(=O)N([C@@H](C)CO)C[C@@H](C)[C@H](CN(C)C(=O)Nc2c(C)noc2C)O3)cc1 | 0.986 ± 0.019 | 
C[C@@H]1CN([C@@H](C)CO)C(=O)c2ccccc2-c2ccccc2CO[C@@H]1CN(C)Cc1ccc(Oc2ccccc2)cc1 | 0.871 ± 0.0091 | 
CO[C@@H](CN(C)Cc1nccs1)[C@@H](C)CN([C@@H](C)CO)S(=O)(=O)c1ccc(F)cc1 | 1.04 ± 0.0028 | 
CC(C)(C)[S@](=O)N1Cc2cc(C(=O)NCc3ccccn3)nc(-c3cccc(-c4ccccc4F)c3)c2[C@@H]1CCO | 0.955 ± 0.08 | 
COc1ccccc1C#Cc1ccc([C@@H]2[C@@H](C#N)N(C(=O)C3CCC3)[C@H]2CO)cc1 | 1.03 ± 0.022 | 
OC[C@H]1[C@@H](c2ccc(-c3ccc(F)cc3)cc2)[C@@H]2CN(CCC(F)(F)F)CCCCN12 |  | 0.959 ± 0.057
COc1cccc(CN2CCCCN3[C@H](CO)[C@@H](c4ccc(C#Cc5cccnc5)cc4)[C@@H]3C2)c1 |  | 0.841 ± 0.06
C/C=C/c1ccc([C@H]2[C@@H](CO)N(c3nc(CC)cs3)[C@H]2C#N)cc1 | 1.09 ± 0.035 | 
CN(C)C(=O)c1ccc(-c2ccc([C@@H]3[C@@H]4CN(Cc5ccc6c(c5)OCO6)C[C@H]3N4)cc2)cc1 | 1.05 ± 0.098 | 
C[C@@H]1CN([C@@H](C)CO)C(=O)c2ccccc2-c2ccccc2CO[C@@H]1CN(C)C(=O)[C@@H]1CCCN1C | 0.936 ± 0.093 | 
CN(C)C(=O)c1cccc(-c2ccc3c(c2)[C@@H]2[C@@H](CCN2C(=O)c2cnccn2)[C@@H](CO)N3)c1 | 1.12 ± 0.032 | 
O=S(=O)(c1ccccc1)N1CCCCN2[C@H](C1)[C@H](c1ccc(C#CC3CCCC3)cc1)[C@@H]2CO | 1.03 ± 0.031 | 
C[C@H](CO)N1C[C@H](C)[C@H](CN(C)S(=O)(=O)c2ccc(C(F)(F)F)cc2)OCc2ccccc2-c2c(n(C)c3ccccc23)C1=O |  | 0.693 ± 0.051
O=C(C[C@@H]1CC[C@H](NC(=O)C2CC2)[C@H](CO)O1)Nc1ccccc1 | 0.916 ± 0.036 | 

SMILES | viability index [1] | viability index [2]
COc1ccc2c3c([nH]c2c1)[C@@H](CO)N(C[C@]31CCN(CC1)C(=O)Nc1ccccc1)S(C)(=O)=O | 0.99 ± 0.15 | 
CCC(=O)N1C[C@]2(CCN(CC2)C(=O)Nc2ccccc2F)c2c([nH]c3cc(OC)ccc23)[C@H]1CO | 0.9987 ± 0.0051 | 
Cc1ccc(S(=O)(=O)N(C)C[C@@H]2Oc3cc(C#CC4CCCC4)ccc3S(=O)(=O)N([C@@H](C)CO)C[C@@H]2C)cc1 | 0.837 ± 0.055 | 
N#Cc1ccc(-c2ccc3c(c2)[C@H]2[C@H](CCN2C(=O)C2CCCCC2)[C@H](CO)N3)cc1 | 1.11 ± 0.057 | 
O=C(C1CCC1)N1C[C@@H]2N[C@H](C1)[C@H]2c1ccc(/C=C/c2ccccc2)cc1 | 1.02 ± 0.042 | 
COCC(=O)N1CC[C@@]2(CC1)CN([C@@H](CO)c1[nH]c3cc(OC)ccc3c21)S(C)(=O)=O | 1.09 ± 0.06 | 
C[C@H](CO)N1C[C@H](C)[C@@H](CN(C)C(=O)c2ccccc2)Oc2ncc(C#Cc3ccccc3)cc2C1=O | 0.963 ± 0.029 | 
C[C@@H]1CCCCO[C@H](CN(C)C(=O)NC2CCCCC2)[C@@H](C)CN([C@H](C)CO)C(=O)c2cc(N(C)C)ccc2O1 | 1.14 ± 0.11 | 
COCC(=O)N1CC[C@@]2(CC1)CN(Cc1ccccc1Cl)[C@H](CO)c1[nH]c3cc(OC)ccc3c21 | 1.023 ± 0.0089 | 
COc1ccc2c3c([nH]c2c1)[C@@H](CO)N(C[C@]31CCN(Cc2ccccc2Cl)CC1)S(=O)(=O)c1cn(C)cn1 | 0.955 ± 0.018 | 
COc1ccc(NC(=O)N(C)C[C@@H]2Oc3ccc(NC(=O)Nc4cccc5ccccc45)cc3CC(=O)N([C@@H](C)CO)C[C@H]2C)cc1 | 1.03 ± 0.033 | 
O=C(C[C@@H]1CC[C@H]2NC[C@H](O)COC[C@@H]2O1)Nc1nccs1 | 1.04 ± 0.068 | 
Cc1ccccc1S(=O)(=O)N1C[C@@H]2N[C@H](C1)[C@H]2c1ccc(/C=C/c2ccccc2)cc1 | 1 ± 0.048 | 
C[C@H]1CN([C@@H](C)CO)C(=O)c2c(c3ccccc3n2C)-c2ccccc2CO[C@H]1CN(C)S(=O)(=O)c1ccc(F)cc1 |  | 0.929 ± 0.041
COC(=O)c1ccc(CN2CC(=O)N3[C@H](CO)[C@@H](c4ccc(-c5cccnc5)cc4)[C@H]3C2)cc1 | 0.986 ± 0.01 | 
C[C@H]1CN([C@@H](C)CO)C(=O)c2c(c3ccccc3n2C)-c2ccccc2CO[C@H]1CN(C)S(=O)(=O)c1ccc(C(F)(F)F)cc1 |  | 0.705 ± 0.04
COCC#Cc1ccc([C@@H]2[C@@H](CO)N3C(=O)CN(C(=O)Nc4ccccc4F)C[C@@H]23)cc1 | 1.02 ± 0.025 | 
C[C@@H]1CN([C@@H](C)CO)C(=O)c2cc(NC(=O)CCC(F)(F)F)ccc2O[C@@H](C)CCCCO[C@@H]1CN(C)C(=O)Nc1cccc2ccccc12 | 0.734 ± 0.082 | 
CC(C)(C)S(=O)N1Cc2cc(C(=O)NCc3ccc4c(c3)OCO4)nc(-c3cccc(-c4cc5ccccc5o4)c3)c2[C@H]1CCO (stereo partly drawn) | 0.656 ± 0.04 | 
C[C@H]1CN([C@@H](C)CO)S(=O)(=O)c2ccc(C#Cc3cccc(F)c3)cc2O[C@H]1CN(C)S(=O)(=O)c1cn(C)cn1 | 1.04 ± 0.054 | 
COc1ccc(S(=O)(=O)Nc2ccc3c(c2)CC(=O)N([C@H](C)CO)C[C@@H](C)[C@H](CN(C)Cc2ccc(C(=O)Nc4ccccc4N)cc2)O3)cc1 | 0.966 ± 0.1 | 

SMILES | viability index [1] | viability index [2]
COc1ccc2c3c([nH]c2c1)[C@@H](CO)N(Cc1nccs1)C[C@]31CN(Cc2ccncc2)C1 | 1.02 ± 0.079 | 
Cc1noc(C)c1S(=O)(=O)Nc1ccc2c(c1)CC(=O)N([C@@H](C)CO)C[C@H](C)[C@H](CN(C)Cc1ccc(Oc3ccccc3)cc1)O2 | 0.923 ± 0.045 | 
O=S(=O)(c1ccccc1)N1CCCCN2[C@H](C1)[C@@H](c1ccc(C#CC3CCCC3)cc1)[C@@H]2CO | 0.907 ± 0.07 | 
O=C(N[C@@H]1C=C[C@@H](CC(=O)N2CCN(c3ccccc3)CC2)O[C@@H]1CO)c1ccccc1 | 1.11 ± 0.12 | 
Cc1cccc(S(=O)(=O)N2C[C@H]3[C@@H](c4ccccc42)[C@H](CO)N3Cc2ccc3c(c2)OCO3)c1 | 1.01 ± 0.012 | 
C[C@H]1CN([C@@H](C)CO)C(=O)c2cc(-c3cccc(C#N)c3)cnc2O[C@@H]1CN(C)C(=O)C1CCOCC1 | 1.04 ± 0.025 | 
CC(C)(C)S(=O)N1Cc2cc(C(=O)NCc3ccc(Oc4ccccc4)cc3)nc(-c3cccc(-c4cccc(F)c4)c3)c2[C@@H]1CCO (stereo partly drawn) | 1.02 ± 0.034 | 
C[C@@H]1CN([C@H](C)CO)C(=O)c2cccc(NC(=O)Nc3ccc(F)cc3)c2O[C@H]1CN(C)S(=O)(=O)c1ccc(Cl)cc1 | 0.92 ± 0.22 | 
C[C@H](CO)N1C[C@H](C)[C@H](CN(C)C(=O)C2CCCCC2)Oc2ncc(C#Cc3cccc(F)c3)cc2C1=O |  | 0.62 ± 0.074
CCc1csc(N2[C@H](CO)[C@H](c3ccccc3)[C@@H]2CNC)n1 | 0.372 ± 0.18 | 
COc1ccc2c3c([C@H](CO)N(Cc4nccs4)C[C@]33CCN(CC3)C(=O)CN(C)C)n(C)c2c1 | 0.955 ± 0.12 | 
O=C(C[C@H]1CC[C@H]2[C@@H](COC[C@@H](O)CN2Cc2nccs2)O1)NCc1ccccc1Cl | 1.1 ± 0.03 | 
N#C[C@H]1[C@@H](c2ccccc2)[C@@H](CO)N1C(=O)c1ccc2c(c1)OCO2 | 1.08 ± 0.022 | 
COc1ccccc1C#Cc1ccc([C@@H]2[C@@H](CO)N3CCCCN(CCC(F)(F)F)C[C@H]23)cc1 |  | 0.759 ± 0.06
O=C(C[C@@H]1C[C@@H]2c3cc(NS(=O)(=O)c4ccc(F)cc4)ccc3O[C@@H]2[C@H](CO)O1)N1CCc2ccccc2C1 | 1.13 ± 0.069 | 
CCCC#Cc1cnc2c(c1)C(=O)N([C@@H](C)CO)C[C@@H](C)[C@@H](CN(C)C(=O)Nc1cc(F)ccc1F)O2 | 1.02 ± 0.012 | 
C[C@@H]1CCCCO[C@@H](CN(C)C(=O)CCC(F)(F)F)[C@H](C)CN([C@@H](C)CO)C(=O)c2cc(NC(=O)C3CCCCC3)ccc2O1 | 1.13 ± 0.072 | 
CCCNC(=O)N(C)C[C@H]1Oc2ncc(C#CC3CCCCC3)cc2C(=O)N([C@@H](C)CO)C[C@@H]1C | 0.929 ± 0.067 | 
C[C@H]1CN([C@@H](C)CO)C(=O)c2cc(N(C)C)ccc2O[C@@H]1CN(C)CC1CCCCC1 | 1.01 ± 0.12 | 
CC(C)NC(=O)N1Cc2cc(C(=O)NC3Cc4ccccc4C3)nc(-c3cccc(-c4cccnc4)c3)c2[C@@H]1CCO | 0.97 ± 0.052 | 
O=C(Nc1ccc(F)cc1)N1CC(=O)N2[C@H](CO)[C@H](c3ccc(C#Cc4cccnc4)cc3)[C@H]2C1 | 1.1 ± 0.086 | 

From the supplement of paper PMC4723716
